Data published in the supplement of paper PMC10849652.
The full data set covers some 8,800 targets. This sample favours those with a hit. About 0.5% of all pairs of compound and target were hits.

Columns and labels:
Test in all cases: log2 fold change, soluble protein after heating vs DMSO (PISA); higher = thermal stabilisation; K562 lysate, 10 uM; active = over 0.2 and 3.5 SD of the protein, either way, in both replicates (recomputed)
alvocidib = compound: CN1CC[C@H](c2c(O)cc(O)c3c(=O)cc(-c4ccccc4Cl)oc23)[C@H](O)C1 [alvocidib]
Method in brief: (§1)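 K562 pellets were dounce-homogenised in PBS pH 7.4 with 1 mM MgCl2, and the crude extract at 1 mg/mL protein was treated with 10 μM compound for 30 min. Aliquots were heated for 3 min across 48°C-58°C, pooled, and brought to 0.5% NP-40 at 4°C; soluble protein was the supernatant after 21,000xg for 90 min. Soluble protein was quantified by TMTpro 16plex LC-MS/MS with channel sums equalised, and reported as log2 fold change in thermal stability against DMSO controls, with values from duplicates.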

Tubastatin A = compound: CN1CCc2c(c3ccccc3n2Cc2ccc(C(=O)NO)cc2)C1 [Tubastatin A]
Method in brief: as §1

[1] = compound: CNC(=O)C1=CC=CC=C1NC2=NC(=NC=C2Cl)NC3=C(C=C(C=C3)N4CCOCC4)OC
Method in brief: as §1

defactinib = compound: CNC(=O)c1ccc(Nc2ncc(C(F)(F)F)c(NCc3nccnc3N(C)S(C)(=O)=O)n2)cc1 [defactinib]
Method in brief: as §1

[2] = compound: CNc1nc(-c2ccc3c(N)n[nH]c3c2)cc(N2C[C@@H](C(=O)NC3CCCCC3)CC[C@H]2C)n1
Method in brief: as §1

encorafenib = compound: COC(=O)N[C@@H](C)CNc1nccc(-c2cn(C(C)C)nc2-c2cc(Cl)cc(NS(C)(=O)=O)c2F)n1 [encorafenib]
Method in brief: as §1

[3] = compound: COC(=O)[C@H](CCSC)NC(=O)C1=C(C=C(C=C1)NC[C@H](CS)N)C2=CC=CC=C2
Method in brief: as §1

alisertib = compound: COc1cc(Nc2ncc3c(n2)-c2ccc(Cl)cc2C(c2c(F)cccc2OC)=NC3)ccc1C(=O)O [alisertib]
Method in brief: as §1

[4] = compound: COc1cc2nc(-c3cc(F)ccc3O)nc(N[C@@H]3CNC[C@H]3C(C)(C)O)c2cc1OC
Method in brief: as §1

gefitinib = compound: COc1cc2ncnc(Nc3ccc(F)c(Cl)c3)c2cc1OCCCN1CCOCC1 [gefitinib]
Method in brief: as §1

Measured: log2 fold change

WDR7 (UniProt Q9Y4E6)
Chain of UniProt Q9Y4E6 (Q9Y4E6 whole entry, looked up): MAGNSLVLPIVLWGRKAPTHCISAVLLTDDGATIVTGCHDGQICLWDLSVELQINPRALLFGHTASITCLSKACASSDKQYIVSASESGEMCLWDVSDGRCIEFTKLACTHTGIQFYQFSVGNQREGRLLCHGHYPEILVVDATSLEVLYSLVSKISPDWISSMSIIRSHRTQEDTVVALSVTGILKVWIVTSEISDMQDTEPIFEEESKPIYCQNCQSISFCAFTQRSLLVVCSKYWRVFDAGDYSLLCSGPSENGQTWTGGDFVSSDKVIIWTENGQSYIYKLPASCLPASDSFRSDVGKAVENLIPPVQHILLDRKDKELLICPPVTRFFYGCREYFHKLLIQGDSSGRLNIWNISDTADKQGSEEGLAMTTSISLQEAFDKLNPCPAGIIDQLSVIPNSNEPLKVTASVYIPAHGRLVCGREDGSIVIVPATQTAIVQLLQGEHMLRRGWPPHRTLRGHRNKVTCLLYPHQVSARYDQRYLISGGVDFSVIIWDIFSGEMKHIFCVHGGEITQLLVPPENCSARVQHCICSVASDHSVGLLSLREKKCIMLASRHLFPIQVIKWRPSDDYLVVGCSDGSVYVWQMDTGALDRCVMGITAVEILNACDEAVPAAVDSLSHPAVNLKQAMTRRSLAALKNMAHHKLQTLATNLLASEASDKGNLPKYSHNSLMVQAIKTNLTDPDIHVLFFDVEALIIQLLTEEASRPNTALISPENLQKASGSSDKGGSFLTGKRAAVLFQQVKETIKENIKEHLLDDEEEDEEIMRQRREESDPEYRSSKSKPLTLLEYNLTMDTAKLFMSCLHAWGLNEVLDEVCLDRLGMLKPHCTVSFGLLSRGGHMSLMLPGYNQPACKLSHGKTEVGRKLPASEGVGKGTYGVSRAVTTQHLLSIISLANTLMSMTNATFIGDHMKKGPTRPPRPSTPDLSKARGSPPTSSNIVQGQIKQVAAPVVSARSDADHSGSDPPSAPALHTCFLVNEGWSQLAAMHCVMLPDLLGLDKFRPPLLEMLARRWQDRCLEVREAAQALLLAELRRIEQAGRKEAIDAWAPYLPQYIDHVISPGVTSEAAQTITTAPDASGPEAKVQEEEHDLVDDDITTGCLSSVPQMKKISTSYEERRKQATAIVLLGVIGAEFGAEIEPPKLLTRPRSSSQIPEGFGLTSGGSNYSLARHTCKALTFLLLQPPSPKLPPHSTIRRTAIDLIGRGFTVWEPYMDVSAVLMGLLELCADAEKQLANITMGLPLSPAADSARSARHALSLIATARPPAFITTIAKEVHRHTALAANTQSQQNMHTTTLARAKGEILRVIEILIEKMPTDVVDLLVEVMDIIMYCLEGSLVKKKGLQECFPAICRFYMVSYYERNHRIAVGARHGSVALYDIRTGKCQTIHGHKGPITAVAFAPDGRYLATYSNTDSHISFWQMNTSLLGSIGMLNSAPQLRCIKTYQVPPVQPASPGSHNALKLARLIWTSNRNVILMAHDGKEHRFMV
inactive: alvocidib -0.008 | Tubastatin A 0.008 | [1] 0 | defactinib -0.025 | [2] 0.026 | encorafenib 0.092 | [3] -0.055 | alisertib -0.007 | [4] -0.01 | gefitinib -0.025

ZHX1 (UniProt Q9UKY1)
inactive: alvocidib -0.231 | Tubastatin A -0.194 | [1] 0 | defactinib 0.034 | [2] 0.251 | encorafenib 0.041 | [3] 0.044 | alisertib 0.013 | [4] 0.042 | gefitinib 0.012

WDR24 (UniProt Q96S15)
inactive: alvocidib -0.001 | Tubastatin A -0.096 | [1] -0.032 | defactinib 0.053 | [2] -0.054 | encorafenib 0.022 | [3] 0.125 | alisertib -0.02 | [4] 0.021 | gefitinib -0.008

VTN (UniProt P04004)
Chain of UniProt P04004 (P04004 whole entry, looked up): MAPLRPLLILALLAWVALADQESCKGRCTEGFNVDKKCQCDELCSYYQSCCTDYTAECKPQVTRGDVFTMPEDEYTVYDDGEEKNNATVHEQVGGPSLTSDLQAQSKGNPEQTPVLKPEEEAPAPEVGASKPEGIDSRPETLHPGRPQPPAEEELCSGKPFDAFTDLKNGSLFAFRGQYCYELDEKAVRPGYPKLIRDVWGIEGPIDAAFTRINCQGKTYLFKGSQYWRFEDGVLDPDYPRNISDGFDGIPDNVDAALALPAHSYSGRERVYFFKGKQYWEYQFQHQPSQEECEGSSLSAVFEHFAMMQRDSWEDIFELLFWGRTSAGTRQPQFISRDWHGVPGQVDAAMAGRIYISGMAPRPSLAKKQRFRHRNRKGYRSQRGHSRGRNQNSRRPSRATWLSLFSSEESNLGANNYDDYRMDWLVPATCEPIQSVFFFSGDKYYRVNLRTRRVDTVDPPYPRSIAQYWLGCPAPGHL
inactive: alvocidib -0.112 | Tubastatin A -0.012 | [1] -0.095 | defactinib 0.104 | [2] -0.061 | encorafenib 0.089 | [3] -0.074 | alisertib -0.041 | [4] 0.014 | gefitinib 0.009

ZC3H13 (UniProt Q5T200)
inactive: alvocidib -0.063 | Tubastatin A 0.063 | [1] -0.073 | defactinib 0.088 | [2] -0.028 | encorafenib -0.069 | [3] 0.021 | [4] 0.016 | gefitinib -0.077
active: alisertib -0.362

XPNPEP1 isoform 3 (UniProt Q9NQW7)
active: [3] 0.613
inactive: alvocidib -0.018 | Tubastatin A 0.011 | [1] 0.029 | defactinib -0.001 | [2] -0.045 | encorafenib 0.001 | alisertib -0.002 | [4] 0.002 | gefitinib 0.002

YEATS4 (UniProt O95619)
Chain of UniProt O95619 (O95619 whole entry, looked up): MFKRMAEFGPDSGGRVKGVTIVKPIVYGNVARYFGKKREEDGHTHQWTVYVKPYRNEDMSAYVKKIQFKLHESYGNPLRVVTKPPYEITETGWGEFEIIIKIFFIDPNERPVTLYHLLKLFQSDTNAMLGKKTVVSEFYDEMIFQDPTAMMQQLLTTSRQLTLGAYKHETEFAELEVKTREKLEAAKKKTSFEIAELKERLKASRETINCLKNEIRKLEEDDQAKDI
active: alisertib 0.315
inactive: alvocidib 0.105 | Tubastatin A 0.004 | [1] 0.012 | defactinib 0.007 | [2] -0.054 | encorafenib -0.004 | [3] -0.062 | [4] -0.008 | gefitinib -0.064

VANGL1 (UniProt Q8TAA9)
inactive: alvocidib 0.005 | Tubastatin A 0.088 | [1] -0.054 | defactinib 0.078 | [2] 0.054 | encorafenib -0.011 | [3] -0.072 | alisertib -0.023 | [4] -0.071 | gefitinib 0.011

VPS41 (UniProt P49754)
Chain of UniProt P49754 (P49754 whole entry, looked up): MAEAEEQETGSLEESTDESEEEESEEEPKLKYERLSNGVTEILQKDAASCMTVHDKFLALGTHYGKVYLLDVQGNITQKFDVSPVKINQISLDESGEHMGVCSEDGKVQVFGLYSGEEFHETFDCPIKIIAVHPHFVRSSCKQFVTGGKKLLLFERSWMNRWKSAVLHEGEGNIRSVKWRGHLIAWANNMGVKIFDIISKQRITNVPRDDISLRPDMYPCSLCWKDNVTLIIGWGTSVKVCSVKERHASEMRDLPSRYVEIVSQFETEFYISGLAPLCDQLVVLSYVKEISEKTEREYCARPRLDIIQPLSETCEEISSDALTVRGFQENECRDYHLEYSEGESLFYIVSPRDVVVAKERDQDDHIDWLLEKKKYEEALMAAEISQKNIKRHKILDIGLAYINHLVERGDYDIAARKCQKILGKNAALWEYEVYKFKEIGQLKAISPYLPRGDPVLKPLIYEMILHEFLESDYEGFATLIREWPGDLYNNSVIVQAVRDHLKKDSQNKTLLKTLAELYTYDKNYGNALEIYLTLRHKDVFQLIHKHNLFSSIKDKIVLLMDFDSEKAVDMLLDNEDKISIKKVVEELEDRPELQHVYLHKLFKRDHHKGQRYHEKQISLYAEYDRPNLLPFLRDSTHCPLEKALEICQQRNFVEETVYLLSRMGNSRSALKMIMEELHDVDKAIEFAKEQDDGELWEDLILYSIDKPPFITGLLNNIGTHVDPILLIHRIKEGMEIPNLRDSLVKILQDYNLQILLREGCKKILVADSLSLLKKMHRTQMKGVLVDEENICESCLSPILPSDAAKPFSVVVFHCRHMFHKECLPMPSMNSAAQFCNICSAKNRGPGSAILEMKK
inactive: alvocidib 0.068 | Tubastatin A -0.128 | [1] 0.03 | defactinib 0.006 | [2] -0.055 | encorafenib 0.019 | [3] -0.072 | alisertib -0.043 | [4] 0.006 | gefitinib -0.004

UXT isoform 2 (UniProt Q9UBK9)
inactive: alvocidib -0.038 | Tubastatin A 0.081 | [1] 0.015 | defactinib 0.069 | encorafenib -0.081 | [3] 0.025 | alisertib -0.041 | [4] 0.038 | gefitinib 0.04
active: [2] 0.574

WRN (UniProt Q14191)
inactive: alvocidib -0.029 | Tubastatin A -0.071 | [1] -0.007 | defactinib 0.023 | [2] -0.025 | encorafenib 0.016 | [3] -0.013 | alisertib -0.037 | [4] 0 | gefitinib 0.047

ZNF217 (UniProt O75362)
inactive: alvocidib -0.144 | Tubastatin A -0.076 | [1] 0.009 | defactinib -0.045 | [2] -0.004 | encorafenib -0.06 | [3] -0.037 | alisertib 0.032 | [4] 0.219 | gefitinib -0.013

UNC45A (UniProt Q9H3U1)
Chain of UniProt Q9H3U1 (Q9H3U1 whole entry, looked up): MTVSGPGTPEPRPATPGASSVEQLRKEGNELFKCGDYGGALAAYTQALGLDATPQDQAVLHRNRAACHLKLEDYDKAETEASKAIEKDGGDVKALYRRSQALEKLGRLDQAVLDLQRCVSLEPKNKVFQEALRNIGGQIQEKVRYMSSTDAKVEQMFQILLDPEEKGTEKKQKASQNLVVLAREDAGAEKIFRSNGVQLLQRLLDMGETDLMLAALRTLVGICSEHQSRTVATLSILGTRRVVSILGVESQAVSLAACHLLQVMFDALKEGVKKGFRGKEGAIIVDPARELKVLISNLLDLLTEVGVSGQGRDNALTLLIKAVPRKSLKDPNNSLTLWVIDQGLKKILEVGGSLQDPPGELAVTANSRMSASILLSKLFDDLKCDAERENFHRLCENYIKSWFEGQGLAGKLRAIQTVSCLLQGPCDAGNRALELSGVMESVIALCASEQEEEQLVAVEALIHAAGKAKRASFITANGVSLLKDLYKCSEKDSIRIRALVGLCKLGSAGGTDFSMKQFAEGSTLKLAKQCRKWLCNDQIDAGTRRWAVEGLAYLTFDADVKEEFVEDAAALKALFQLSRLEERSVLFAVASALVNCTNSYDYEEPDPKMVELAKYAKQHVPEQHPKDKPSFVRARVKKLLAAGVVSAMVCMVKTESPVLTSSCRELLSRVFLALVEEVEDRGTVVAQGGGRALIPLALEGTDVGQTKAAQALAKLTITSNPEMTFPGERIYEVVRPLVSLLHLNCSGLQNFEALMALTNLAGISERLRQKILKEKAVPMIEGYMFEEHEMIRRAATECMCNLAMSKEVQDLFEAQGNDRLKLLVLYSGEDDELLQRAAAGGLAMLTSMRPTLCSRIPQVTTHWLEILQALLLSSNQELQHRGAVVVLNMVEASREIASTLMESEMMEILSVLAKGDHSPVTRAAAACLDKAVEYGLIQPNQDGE
inactive: alvocidib -0.017 | Tubastatin A -0.146 | [1] 0 | defactinib 0.018 | [2] -0.011 | encorafenib -0.003 | [3] 0.044 | alisertib 0.006 | [4] 0.001 | gefitinib -0.02

ZZEF1 (UniProt O43149)
inactive: alvocidib 0.005 | Tubastatin A -0.025 | [1] 0.017 | defactinib -0.022 | [2] 0.017 | encorafenib 0.022 | [3] 0.065 | alisertib -0.022 | [4] 0.007 | gefitinib 0.008

VASP (UniProt P50552)
inactive: alvocidib 0.031 | Tubastatin A 0.022 | [1] -0.017 | defactinib 0.013 | [2] -0.003 | encorafenib -0.033 | [3] -0.007 | alisertib 0.018 | [4] 0.009 | gefitinib 0.019

ZMYM2 (UniProt Q9UBW7)
inactive: alvocidib 0.076 | Tubastatin A -0.155 | [1] 0.003 | defactinib 0.121 | [2] -0.021 | encorafenib -0.214 | [3] -0.018 | alisertib -0.077 | [4] 0.087 | gefitinib 0.06

ZFYVE19 (UniProt Q96K21)
Chain of UniProt Q96K21 (Q96K21 whole entry, looked up): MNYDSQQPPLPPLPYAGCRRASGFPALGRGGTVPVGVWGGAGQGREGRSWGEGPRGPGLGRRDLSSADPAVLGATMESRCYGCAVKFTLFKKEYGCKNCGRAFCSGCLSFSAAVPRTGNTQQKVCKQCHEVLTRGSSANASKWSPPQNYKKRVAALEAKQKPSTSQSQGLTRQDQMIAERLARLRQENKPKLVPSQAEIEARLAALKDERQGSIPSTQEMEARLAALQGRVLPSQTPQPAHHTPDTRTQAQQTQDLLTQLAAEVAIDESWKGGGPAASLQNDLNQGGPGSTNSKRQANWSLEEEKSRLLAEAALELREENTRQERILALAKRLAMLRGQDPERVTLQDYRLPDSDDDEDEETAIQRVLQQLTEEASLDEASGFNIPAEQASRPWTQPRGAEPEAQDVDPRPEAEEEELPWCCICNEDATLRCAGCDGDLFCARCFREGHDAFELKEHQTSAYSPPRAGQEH
inactive: alvocidib -0.141 | Tubastatin A 0.026 | [1] -0.037 | defactinib -0.002 | [2] 0.008 | encorafenib -0.001 | [3] -0.04 | alisertib 0.008 | [4] 0 | gefitinib 0.019

VPS39 (UniProt Q96JC1)
inactive: Tubastatin A -0.06 | [1] 0.036 | defactinib 0.011 | [2] 0.007 | encorafenib 0.043 | [3] -0.218 | alisertib 0.041 | [4] 0.026 | gefitinib -0.041
active: alvocidib 0.268

ZNF598 isoform 3 (UniProt Q86UK7)
inactive: alvocidib -0.01 | Tubastatin A -0.095 | [1] 0.025 | defactinib 0.004 | [2] 0.015 | encorafenib 0.004 | [3] -0.039 | alisertib 0.009 | [4] 0.012 | gefitinib 0.007

USE1 (UniProt Q9NZ43)
Chain of UniProt Q9NZ43 (Q9NZ43 whole entry, looked up): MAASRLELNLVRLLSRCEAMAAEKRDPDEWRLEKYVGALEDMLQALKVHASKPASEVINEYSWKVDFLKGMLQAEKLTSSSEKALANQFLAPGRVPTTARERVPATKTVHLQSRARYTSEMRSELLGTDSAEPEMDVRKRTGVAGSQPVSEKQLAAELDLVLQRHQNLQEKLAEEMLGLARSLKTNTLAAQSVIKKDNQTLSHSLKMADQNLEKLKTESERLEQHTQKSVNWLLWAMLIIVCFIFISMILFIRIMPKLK
inactive: alvocidib 0.019 | Tubastatin A -0.054 | [1] -0.002 | defactinib 0.064 | [2] 0.015 | encorafenib 0.067 | [3] -0.037 | alisertib -0.059 | [4] 0.039 | gefitinib -0.026

YRDC (UniProt Q86U90)
inactive: alvocidib 0.015 | Tubastatin A -0.006 | [1] 0.044 | defactinib -0.023 | [2] 0.043 | encorafenib 0.003 | [3] -0.1 | alisertib -0.014 | [4] -0.004 | gefitinib -0.001

YWHAQ (UniProt P27348)
Chain of UniProt P27348 (P27348 whole entry, looked up): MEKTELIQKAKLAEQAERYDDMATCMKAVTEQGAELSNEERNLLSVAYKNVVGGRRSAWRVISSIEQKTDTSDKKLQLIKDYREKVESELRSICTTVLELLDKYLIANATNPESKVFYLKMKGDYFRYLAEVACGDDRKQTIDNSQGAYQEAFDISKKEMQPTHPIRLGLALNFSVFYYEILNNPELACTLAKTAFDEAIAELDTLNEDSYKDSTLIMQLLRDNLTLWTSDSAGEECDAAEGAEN
inactive: alvocidib 0.16 | Tubastatin A -0.021 | [1] -0.006 | defactinib 0 | [2] 0.023 | encorafenib -0.025 | [3] -0.045 | alisertib -0.014 | [4] 0.008 | gefitinib -0.06

ZMYM4 (UniProt Q5VZL5)
inactive: alvocidib -0.071 | Tubastatin A -0.089 | [1] -0.015 | defactinib 0.096 | [2] 0.188 | encorafenib 0.063 | [3] 0.016 | alisertib -0.004 | [4] 0.004 | gefitinib 0.047

XPO6 (UniProt Q96QU8)
inactive: alvocidib -0.058 | Tubastatin A -0.09 | [1] -0.048 | defactinib -0.025 | [2] -0.05 | encorafenib -0.006 | [3] 0.021 | alisertib 0.036 | [4] 0.031 | gefitinib 0.067

VPS33A (UniProt Q96AX1)
inactive: alvocidib -0.01 | Tubastatin A -0.077 | [1] 0.033 | defactinib 0.012 | [2] -0.011 | encorafenib 0.028 | [3] -0.044 | alisertib 0.021 | [4] -0.022 | gefitinib 0.027
